Read-out in experiment [1]: sulfotransferase (SULT2A), SULT2A1 (gene 6822)
Description: CLD_SULT2A_6hr: CellzDirect (CLD) Gene Expression Assay for sulfotransferase (SULT2A) at 6 hours (AID 2283669).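 Also: hits raise transcript level above the DMSO vehicle baseline.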 Summed up:
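Primary human hepatocytes from two donor preparations were dosed daily with chemicals or 0.2% DMSO and harvested at 6 h. Transcript induction read by qNPA chemiluminescence, fitted for gain of signal relative to DMSO; morphology-based cytotoxicity annotated.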

Read-out in experiment [2]: Cytochrome P450 (CYP24A1_1), CYP24A1 (gene 1591)
Description: LTEA_HepaRG_CYP24A1_1: Life Technologies and Expression Analysis (LTEA) Assay for Cytochrome P450 (CYP24A1_1) using HepaRG (AID 2283671; active = hit-call score of the fitted dose curve at least 0.9, where 1 is the maximum; inactive = score below 0.9). The following applies: mRNA level, 48 h; actives raise or lower the signal. Summed up:
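HepaRG, 48 h exposure, 8-pt half-log series from 100 uM in 0.5% DMSO, duplicates. Readout: TaqMan qRT-PCR of CYP24A1 mRNA, housekeeping-normalized (ACTB/GAPDH/POLR2A). Bidirectional curve fit vs DMSO baseline.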

Read-out in experiment [3]: ABC Transporter (ABCB11), ABCB11 (gene 8647)
As to the kind of experiment: CLD_ABCB11_6hr: CellzDirect (CLD) Gene Expression Assay for ABC Transporter (ABCB11) at 6 hours (AID 2283675).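 Also: hits raise ABCB11 mRNA level so AC50 marks induction.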 The gist of the method:
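Human primary hepatocytes (two donor preparations) given fresh chemical daily at multiple concentrations, vehicle 0.2% DMSO. ABCB11 mRNA induction measured 6 h after dosing by qNPA chemiluminescence versus DMSO; cytotoxicity annotated from morphology.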

Read-out in experiment [4]: Cytochrome P450 2B6 (Homo sapiens) (UniProt P20813)
As to the kind of experiment: CLD_CYP2B6_6hr: CellzDirect (CLD) Gene Expression Assay for xenobiotic metabolism (CYP2B6) at 6 hours (AID 2283677).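 Also: actives raise CYP2B6 transcript above DMSO baseline so AC50 marks an inducer.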 Summed up:
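Primary human hepatocytes dosed with chemicals at multiple concentrations, vehicle 0.2% DMSO; CYP2B6 mRNA induction measured 6 h after dosing by quantitative nuclease protection assay with chemiluminescence, gain of signal fitted relative to DMSO.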

A short description of experiment [5]: CCTE_Padilla_ZF_144hpf_TERATOSCORE: (Legacy) CCTE's 144 Hour Post-fertilization zebrafish Assay Teratoscore, Padilla Lab (AID 2283679; active = hit-call score of the fitted dose curve at least 0.9, where 1 is the maximum; inactive = score below 0.9;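 as to AC50: zebrafish embryos with chorions exposed by immersion from 6-8 hpf to 5 dpf with daily renewal; teratogenicity score from eye scoring of death hatching and malformations at 144 hpf; higher score means more developmental defects relative to DMSO baseline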). The gist of the method: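 Larvae scored by eye at 144 hpf for death, hatching and malformations after a day in clean Hanks'. Before that, daily-renewed exposure at 80 uM (0.4% DMSO, 26C) from roughly 6-8 hpf through 5 dpf, 4 embryos per chemical.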

Read-out in experiment [6]: ABC Transporter (ABCB1), ABCB1 (gene 5243)
Description: CLD_ABCB1_24hr: CellzDirect (CLD) Gene Expression Assay for ABC Transporter (ABCB1) at 24 hours (AID 2283684). Summed up:
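Primary human hepatocytes, two donor preparations, dosed daily with fresh solutions; vehicle 0.2% DMSO; harvested at 24 h. ABCB1 mRNA measured by quantitative nuclease protection assay (chemiluminescence); morphology-based cytotoxicity annotated.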

Read-out in experiment [7]: Broad substrate specificity ATP-binding cassette transporter ABCG2 (Homo sapiens) (UniProt Q9UNQ0)
Description: CLD_ABCG2_24hr: CellzDirect (CLD) Gene Expression Assay for ABC Transporter (ABCG2) at 24 hours (AID 2283685). The gist of the method:
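Primary human hepatocytes were dosed daily with ToxCast chemicals at multiple concentrations (vehicle 0.2% DMSO). ABCG2 mRNA was measured at 24 h by qNPA chemiluminescence; induction was scored as gain of signal versus DMSO.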

A short description of experiment [8]: CLD_ACTIN_24hr: CellzDirect (CLD) Gene Expression Assay for Baseline Control (Actin) at 24 hours (AID 2283670). The gist of the method:
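Primary human hepatocytes dosed over multiple concentrations with 0.2% DMSO vehicle; actin mRNA measured at 24 h by qNPA chemiluminescence. Background control endpoint, fitted as gain of signal versus DMSO.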

Read-out in experiment [9]: glucuronosyltransferase (UGT1A1), UGT1A1 (gene 54658)
As to the kind of experiment: CLD_UGT1A1_6hr: CellzDirect (CLD) Gene Expression Assay for glucuronosyltransferase (UGT1A1) at 6 hours (AID 2283672). The gist of the method:
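Primary human hepatocytes from two donor preparations, dosed with fresh solutions in 0.2% DMSO, harvested at 6 h. UGT1A1 mRNA measured by qNPA chemiluminescence; induction fitted upward versus DMSO.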

Experiment [10] is described as follows: CLD_ACTIN_6hr: CellzDirect (CLD) Gene Expression Assay for Baseline Control (Actin) at 6 hours (AID 2283676).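 Also: active means increased actin mRNA relative to DMSO vehicle.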 The gist of the method:
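Primary human hepatocytes dosed with fresh chemical solutions (vehicle 0.2% DMSO), harvested at 6 h. Actin mRNA quantified by quantitative nuclease protection assay with chemiluminescent read-out, as background control relative to DMSO.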

Read-out in experiment [11]: Cytochrome P450 2C19 (Homo sapiens) (UniProt P33261)
Description: CLD_CYP2C19_6hr: CellzDirect (CLD) Gene Expression Assay for xenobiotic metabolism (CYP2C19) at 6 hours (AID 2283678). Summed up: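 Primary human hepatocytes from two donor preparations were dosed daily, with 0.2% DMSO as vehicle, and harvested 6 h after dosing. CYP2C19 mRNA induction was measured by qNPA chemiluminescence and fitted as gain of signal against DMSO.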

Read-out in experiment [12]: Glyceraldehyde-3-phosphate dehydrogenase (Homo sapiens) (UniProt P04406)
As to the kind of experiment: CLD_GAPDH_6hr: CellzDirect (CLD) Gene Expression Assay for Baseline Control (Glyceraldehyde 3-phosphate dehydrogenase) at 6 hours (AID 2283681).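 Also: active means increased signal relative to DMSO vehicle.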 Summed up: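 Primary human hepatocytes from two donor preparations, dosed at multiple concentrations with 0.2% DMSO vehicle; GAPDH mRNA measured 6 h after dosing by chemiluminescent quantitative nuclease protection assay (qNPA) on denatured lysates. Serves as background control; cytotoxicity annotated by morphology.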

Read-out in experiment [13]: Cytochrome P450 2B6 (Homo sapiens) (UniProt P20813)
Description: CLD_CYP2B6_24hr: CellzDirect (CLD) Gene Expression Assay for xenobiotic metabolism (CYP2B6) at 24 hours (AID 2283686). The gist of the method: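 Primary human hepatocytes dosed daily for two days with fresh solutions, harvested at 24 hours; mRNA induction quantified by qNPA chemiluminescence, gain of signal vs 0.2% DMSO vehicle. Cytotoxicity annotated from phase-contrast morphology.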

Read-out in experiment [14]: xenobiotic metabolism (CYP1A1), CYP1A1 (gene 1543)
Description: CLD_CYP1A1_24hr: CellzDirect (CLD) Gene Expression Assay for xenobiotic metabolism (CYP1A1) at 24 hours (AID 2283673).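 Also: CYP1A1 mRNA level by quantitative nuclease protection with chemiluminescence.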 The gist of the method:
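Primary human hepatocytes dosed daily with fresh solutions in 0.2% DMSO vehicle. mRNA measured at 24 h by quantitative nuclease protection assay with chemiluminescence; gain-of-signal fit versus DMSO, with morphology-based cytotoxicity flags.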

Read-out in experiment [15]: ABC Transporter (ABCB11), ABCB11 (gene 8647)
Description: CLD_ABCB11_24hr: CellzDirect (CLD) Gene Expression Assay for ABC Transporter (ABCB11) at 24 hours (AID 2283674; active = hit-call score of the fitted dose curve at least 0.9, where 1 is the maximum; inactive = score below 0.9). Summed up: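 Primary human hepatocytes were dosed daily for two days, with 0.2% DMSO vehicle. ABCB11 mRNA induction was measured at 24 hours by quantitative nuclease protection assay with chemiluminescence. Gain of signal was fitted relative to DMSO.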

Read-out in experiment [16]: Cytochrome P450 2C19 (Homo sapiens) (UniProt P33261)
Description: CLD_CYP2C19_24hr: CellzDirect (CLD) Gene Expression Assay for xenobiotic metabolism (CYP2C19) at 24 hours (AID 2283687).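 Also: activity means mRNA induction above DMSO vehicle baseline.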 Summed up: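 Primary human hepatocytes (two donor preparations) dosed daily with fresh test chemical in 0.2% DMSO vehicle; CYP2C19 mRNA induction measured at 24 h by quantitative nuclease protection assay with chemiluminescence, fitted for gain of signal versus DMSO.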

Read-out in experiment [17]: Cytochrome P450 3A4 (Homo sapiens) (UniProt P08684)
Description: CLD_CYP3A4_24hr: CellzDirect (CLD) Gene Expression Assay for xenobiotic metabolism (CYP3A4) at 24 hours (AID 2283689). The gist of the method:
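Primary human hepatocytes from two donors dosed daily with fresh compound for two days, 0.2% DMSO vehicle. CYP3A4 mRNA at 24 hr by qNPA chemiluminescence; gain-of-signal fit versus DMSO, cytotoxicity flagged by morphology.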

Records with an inconclusive call do not appear. Activity calls are given as the source filed them. The calls were made as follows, unless noted: active = hit-call score of the fitted dose curve at least 0.9, where 1 is the maximum; inconclusive = response in the unintended direction; inactive = score below 0.9.

Sequence of Cytochrome P450 3A4 (Homo sapiens) (P08684 whole entry, looked up): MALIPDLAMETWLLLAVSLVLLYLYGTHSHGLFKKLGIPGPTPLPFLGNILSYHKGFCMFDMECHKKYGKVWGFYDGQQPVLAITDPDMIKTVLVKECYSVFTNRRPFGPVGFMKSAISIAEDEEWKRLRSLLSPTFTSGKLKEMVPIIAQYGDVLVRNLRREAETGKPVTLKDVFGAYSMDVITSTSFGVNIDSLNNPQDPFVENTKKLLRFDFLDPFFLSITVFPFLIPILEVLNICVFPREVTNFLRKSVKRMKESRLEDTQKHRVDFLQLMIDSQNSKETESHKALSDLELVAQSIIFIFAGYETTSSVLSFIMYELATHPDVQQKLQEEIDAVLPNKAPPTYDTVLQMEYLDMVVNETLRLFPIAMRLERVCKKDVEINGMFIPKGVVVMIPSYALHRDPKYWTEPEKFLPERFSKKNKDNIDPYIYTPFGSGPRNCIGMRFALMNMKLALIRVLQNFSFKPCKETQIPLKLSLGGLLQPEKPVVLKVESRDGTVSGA
Sequence of Broad substrate specificity ATP-binding cassette transporter ABCG2 (Homo sapiens) (Q9UNQ0 whole entry, looked up): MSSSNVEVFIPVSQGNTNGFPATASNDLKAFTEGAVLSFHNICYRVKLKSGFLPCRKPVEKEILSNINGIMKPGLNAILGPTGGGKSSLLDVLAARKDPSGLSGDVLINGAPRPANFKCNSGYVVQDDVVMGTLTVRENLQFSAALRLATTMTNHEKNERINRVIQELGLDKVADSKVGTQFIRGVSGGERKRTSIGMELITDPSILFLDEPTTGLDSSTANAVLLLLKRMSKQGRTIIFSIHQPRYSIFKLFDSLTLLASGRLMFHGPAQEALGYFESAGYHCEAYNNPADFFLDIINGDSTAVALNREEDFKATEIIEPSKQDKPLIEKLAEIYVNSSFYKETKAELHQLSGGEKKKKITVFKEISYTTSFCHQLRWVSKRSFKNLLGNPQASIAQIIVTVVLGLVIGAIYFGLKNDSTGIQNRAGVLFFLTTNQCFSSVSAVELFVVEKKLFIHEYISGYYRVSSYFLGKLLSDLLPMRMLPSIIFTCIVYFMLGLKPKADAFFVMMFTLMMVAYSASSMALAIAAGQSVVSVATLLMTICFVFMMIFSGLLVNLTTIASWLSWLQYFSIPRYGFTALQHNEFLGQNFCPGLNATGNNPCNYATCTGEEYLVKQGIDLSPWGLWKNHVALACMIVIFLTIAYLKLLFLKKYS
Sequence of Cytochrome P450 2C19 (Homo sapiens) (P33261 whole entry, looked up): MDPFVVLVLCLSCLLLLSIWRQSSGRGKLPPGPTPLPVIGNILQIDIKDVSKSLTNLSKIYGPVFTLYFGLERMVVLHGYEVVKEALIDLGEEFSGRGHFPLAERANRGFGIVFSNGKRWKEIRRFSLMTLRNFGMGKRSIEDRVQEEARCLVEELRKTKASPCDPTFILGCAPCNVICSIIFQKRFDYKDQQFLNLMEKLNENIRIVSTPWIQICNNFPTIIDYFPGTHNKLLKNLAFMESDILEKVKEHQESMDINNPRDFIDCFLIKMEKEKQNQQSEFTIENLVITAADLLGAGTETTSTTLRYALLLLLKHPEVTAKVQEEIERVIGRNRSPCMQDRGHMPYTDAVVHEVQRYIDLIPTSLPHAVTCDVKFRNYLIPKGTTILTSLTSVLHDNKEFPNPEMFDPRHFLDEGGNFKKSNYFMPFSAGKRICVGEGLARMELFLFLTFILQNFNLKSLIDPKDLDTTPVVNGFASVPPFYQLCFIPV
Sequence of Glyceraldehyde-3-phosphate dehydrogenase (Homo sapiens) (P04406 whole entry, looked up): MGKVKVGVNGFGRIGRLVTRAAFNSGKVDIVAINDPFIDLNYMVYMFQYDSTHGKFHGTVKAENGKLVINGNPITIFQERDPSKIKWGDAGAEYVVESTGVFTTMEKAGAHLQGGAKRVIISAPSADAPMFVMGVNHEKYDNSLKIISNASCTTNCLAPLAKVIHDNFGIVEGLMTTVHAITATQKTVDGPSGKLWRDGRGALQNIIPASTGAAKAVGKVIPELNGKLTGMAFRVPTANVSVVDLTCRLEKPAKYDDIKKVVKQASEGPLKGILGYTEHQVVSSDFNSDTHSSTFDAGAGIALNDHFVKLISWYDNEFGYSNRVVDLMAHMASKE

Regarding `CC(COc1ccc(Oc2ccccc2)cc1)Oc1ccccn1` (stereo not given), the molecule was classed as inactive in [1], in [2], in experiment [3], in experiment [6] and in experiment [7]. In addition, the AC50 (in general, the midpoint of the concentration-response curve, whichever way the signal moves) in experiment [4] is 3.97 µM (active); in experiment [5], 47.6 µM (active).
For the molecule `Nc1nc(N)nc(NC2CC2)n1`, the molecule was classed as inactive in experiment [8], in experiment [9], in [3], in [10], in experiment [4] and in [11]. Moreover, the call in experiment [5], in experiment [12], in [6], in experiment [7] and in [13] was inactive.
For the molecule `Cc1nn(-c2cc(NS(C)(=O)=O)c(Cl)cc2Cl)c(=O)n1C(F)F`, the molecule was called inactive in [8], in experiment [14], in experiment [15], in [10], in experiment [12] and in experiment [7]. The molecule was called inactive in [16]. Besides, the concentration at half-maximal activity (AC50) is 4.25 µM (active) in [4] and 56.9 µM (active) in [5].
For the molecule `COP(=O)(OC)C(O)C(Cl)(Cl)Cl` (stereo not given), the outcome in experiment [8], in experiment [9], in experiment [15], in [3], in experiment [12] and in experiment [7] was inactive. Further, the AC50 in experiment [5] is 168 µM (active).
Consider `CCOP(=S)(OCC)SCCSCC`, for which the result in [8], in experiment [15], in [3], in experiment [10], in [11] and in experiment [5] was inactive. The call in experiment [7] and in experiment [16] was inactive. Moreover, the concentration at half-maximal activity (AC50) was 14.1 µM (active) in [4], 3.91 µM (active) in [13] and 20 µM (active) in experiment [17].
Take `N#CSCSC#N`: the molecule was classed as inactive in experiment [8], in experiment [15], in experiment [3], in [10], in experiment [4] and in experiment [12]. In addition, the result in [6], in experiment [7] and in experiment [17] was inactive. Further, the AC50 in experiment [5] is 5.18 µM (active).
Turning to `CC(C)=CC1C(C(=O)OCN2C(=O)C3=C(CCCC3)C2=O)C1(C)C` (stereo not given), the molecule was called inactive in experiment [1], in experiment [15], in [10], in [12], in [7] and in experiment [16]. Besides, the AC50 in [4] was 5.94 µM (active); in experiment [5], 12.3 µM (active); in experiment [13], 7.4 µM (active); in [17] it was 4.28 µM (active).
In the case of `CCOP(=O)(OCC)Oc1cc(C)nc(C(C)C)n1`, the call in experiment [1], in experiment [15], in experiment [3], in experiment [10], in experiment [11] and in experiment [12] was inactive. The molecule was called inactive in [7] and in experiment [17]. Also, the AC50 in experiment [4] was 20 µM (active); in [5], 38.2 µM (active).
